Shiga inhibitor: A qHTS for Small Molecule Inhibitors of Shiga Toxin. Vero cells, Shiga toxin protein synthesis inhibition reporter. inhibition, % at 38.7 µM. hit rate 9.2% among 290,000; in the data active = inhibition mostly above about 28%, no sharp cut-off; inactive = mostly below about 43%; also: 0% is about no effect
Cycloheximide cs: Cycloheximide Counterscreen for Small Molecule Inhibitors of Shiga Toxin; cell reporter, cycloheximide protein synthesis inhibition counterscreen; max response, %; hit rate 12% among 300,000; AID 2314, 2010; in the data active = max response mostly above about 13%, no sharp cut-off; inactive = mostly below about 14%; also: read at 38.3 µM for the half of the compounds with a filed dose; 0% is about no effect
FMDV antiviral: High Throughput Screening for Foot and Mouth Disease Virus Antivirals; FMDV antiviral cell-based qHTS; Potency, µM (highest dose often 57.9 µM), inactives show top-dose activity change, negative = inhibition, usual class: inhibitors; hit rate 1.2% among 410,000; AID 1159524, 2015; calls by dose curve; tested in HEK293T cells; also: read-out not given here; potency is read from the fitted curve at half-maximal effect; % is scaled to controls: 0 for no effect and ±100 for the full control effect; nearly all actives have a fitted effect of over 45% in size
Sm TGR block: qHTS Assay for the Inhibitors of Schistosoma Mansoni Peroxiredoxins. Schistosoma mansoni thioredoxin glutathione reductase (TGR), Q962Y6. purified TGR, DTNB reduction, TNB absorbance 405 nm. Potency, µM (highest dose often 114 µM), for inactives: top-dose activity change, negative = inhibition, hits mostly inhibitors. hit rate 3% among 360,000. AID 485364, 2010; active = well fitted inhibition curve with a large enough effect; inconclusive = small, poorly fitted or top-dose-only effect; inactive = no such curve, though single readings can be large or run the other way; also: potency is read from the fitted curve at half-maximal effect; % is scaled to controls: 0 for no effect and ±100 for the full control effect; nearly all actives have a fitted effect of over 60% in size
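First, TGR (20 nM dispensed) and NADPH were mixed with compound. Second, a 15 min room-temperature incubation followed. Third, further NADPH and then DTNB were added to start the reaction. Finally, TNB absorbance was monitored kinetically.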
Numbers without * were called inactive; ? = inconclusive; / = no result given; ! = a repeat was not active. A selection: hits, their analogues and other compounds. The true share with any hit is near 12%.

SMILES | Shiga inhibitor | Cycloheximide cs | FMDV antiviral | Sm TGR block
CN(C)C(=O)c1c(NC(=O)c2ccco2)sc2c1CCCCC2 | 29 | 16* | -3% | ?
CC(C)(C)c1ccc(OCC(=O)Nc2ccncc2)c(Br)c1 | 100* | 31* | 4% | 27%
N#CC(C#N)=c1ccc2c(c1)N1C3=C(CCCC3)CC3CCCCC31N=2 (stereo not given) | -10 | -1 | 40µM* | 0%
Cc1cc(NC(=O)CCC(=O)NNC(=O)c2ccc(C(C)(C)C)cc2)no1 | 80* | 36* | 24% | -1%
Cc1occc1C(=O)Nc1cc(C(C)(C)C)on1 | 70* | 29* | 44% | -11%
C=CCNC(=O)/C(C#N)=C/c1ccc(C)o1 | 32 | 13 | 22% | ?
COc1ccc(C)c2sc(NC(=O)c3ccc(S(=O)(=O)N4CCCCC4)cc3)nc12 | / | / | -13% | 7%
Cc1ccc(C)c(N(CC(=O)Nc2ccc(-c3nc4ccc(C)cc4s3)cc2)S(C)(=O)=O)c1 | 80* | 28* | 10% | -8%
Cc1cc(Cl)ccc1OCC(=O)Nc1nc(-c2cccnc2)cs1 | 12 | 1 | -8% | -1%
CCC1(c2ccccc2)NC(=O)N(CC(=O)NC2CCCC2)C1=O (stereo not given) | / | / | -1% | -2%
O=C(Cn1ncc2ccc(Cl)cc21)NCc1ccc(F)cc1 | / | / | 2% | 6%
COc1ccc(/C=N/NC(=S)NC2CCS(=O)(=O)C2)cc1 (stereo not given) | -2 | 4 | -7% | 0%
CCOc1ccc2nc(NS(=O)(=O)Cc3ccccc3)sc2c1 | 10 | 20* | 73% | -33%
Cc1nc2cc(NC(=O)N3c4ccccc4CC3C)ccc2o1 (stereo not given) | 73* | 42* | / | 1%
Cc1ccc(C2=NN(C(=S)Nc3ccccc3)C(c3ccco3)C2)cc1 (stereo not given) | 71* | 39* | 51% | 6%
O=C(CC(=O)c1ccccc1O)c1ccc(F)cc1 | 70* | 49* | 28% | 1%
COc1ccc(C(=O)n2cc(C(=O)c3cc(C)ccc3O)cn2)cc1 | 19 | -3 | -12% | 7%
Cc1ccc(NC(=O)[C@H](NC(=O)[C@@H]2Cc3ccccc3CN2)c2ccccc2)cc1 | 45* | 25* | 4% | 3%
O=C1C=C(N2CCCCC2)C2(CCCCC2)O1 | -4 | 6 | 7% | /
Cc1ccccc1OCc1nc2ccccc2n1C | / | 32* | 52% | 23%
CC1Cn2c(C(=O)NCc3ccccc3Cl)cc3cccc(c32)S1 (stereo not given) | / | / | 4% | 4%
Cc1cccc2c(C(=O)N3CCN(C(=O)c4ccco4)CC3)cc(-c3cccc(Br)c3)nc12 | 6 | 2 | 18µM* | -14%
COC(=O)c1c(-c2cccnc2)csc1NC(=O)c1cc(C)on1 | 83* | 63* | 41% | -1%
CCCn1cnc2sc(CC)cc2c1=O | 52* | 30* | 11% | -3%
Cc1cccc(NC(=O)C(=O)NCC(c2cccnc2)N2CCc3ccccc3C2)c1C (stereo not given) | / | / | ? | 5%
SMILES | Shiga inhibitor | Cycloheximide cs | FMDV antiviral | Sm TGR block
O=C(N/N=C/c1ccc2nccnc2c1)c1ccc(Br)cc1 | -8 | -2 | 21% | -8%
Cc1cc(NC(=O)CCNS(=O)(=O)c2cccc3nsnc23)ccc1Br | / | / | 8% | -10%
COCC1CCN(C(=O)c2ccc3oc(Cc4ccc(Cl)cc4)nc3c2)C1 (stereo not given) | / | / | 6% | /
O=C(N/N=C/c1cccc(F)c1)NC1CCCCC1 | 20 | 19* | 17% | -7%
Cc1ccc(NC(=O)Nc2ccc3c(c2)OCO3)c(OC(F)F)c1 | 103* | 48* | 50% | 1%
Cc1ccc(NC(=O)Cn2c(CCC(=O)O)ccc2-c2cccs2)cc1 | -10 | -3 | -18% | 25µM*
CN1CCN(c2nc3ccccc3nc2NS(=O)(=O)c2ccc(Br)cc2)CC1 | / | / | -6% | /
Cc1ccc(NC(=O)CCn2nnc3ccccc32)cc1 | 79* | 25* | 24% | /
CCCCCCSc1nsc(NC(C)=O)n1 | 59* | 30* | 38% | -20%
COc1ccc2nc(NC(=O)CSc3nc4ccccc4o3)sc2c1 | 134* | 40* | -15% | -8%
FC(F)(F)c1cnc(N/N=C/c2ccncc2)c(Cl)c1 | 7 | 8 | 19% | 10%
COc1cccc(-c2csc(NC(=O)C3CC3)n2)c1 | 40 | 18 | 34% | 4%
Cc1ccc(Nc2cc(C)c(C#N)c3nc4ccccc4n23)cc1Cl | / | / | 0% | -3%
COC(=O)c1ccccc1NC(=O)c1sc2nc(C)cc(C)c2c1NC(=O)c1ccccc1Cl | / | / | -21% | -4%
Cc1c(Cl)cnc(NC(=O)COC(=O)/C=C/c2ccco2)c1Cl | / | / | -9% | 10µM*

Bioassay records: PubChem, National Center for Advancing Translational Sciences (NCATS)
